# Assay results as given in PubChem BioAssay.
# The source made the active and inactive calls.
# What was measured:
# [1] = tested on: Plasmodium falciparum Sir2 (PF13_0152, Sir2A); assay: pfSir2 binders on small-molecule microarrays, primary screen, biochemical, small-molecule microarray, 635 nm fluorescence (AID 1098); settings: small-molecule microarray binding, fluorescence 635 nm; higher = more signal;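 also: score merges spot fluorescence intensity with its signal-to-noise ratio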
# [2] = small-molecule microarray binders of probe aDKK1, primary screen, biochemical, biotinylated probe, 635/667 nm fluorescence (AID 1099); settings: higher = more signal;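 also: score merges 667nm spot fluorescence with signal to noise across triplicate slides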
# [3] = small-molecule microarray binders of probe aCHRDL2, primary screen, biochemical, biotinylated probe, 635/667 nm fluorescence (AID 1100); settings: higher = more signal
# [4] = splicing luciferase reporter signal modulators, primary screen, spliceosome inhibition project, cell-based, HEK293, splice +/- reporter (AID 1101); settings: luminescence, 24 h, higher = more signal, called active from +8 up or from −8 down;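 also: HEK293 cells carrying a splicing-competent luciferase reporter gene; test concentration not given here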
# [5] = biological target: Fibroblast growth factor 10 (Homo sapiens) (UniProt O15520); assay: FGF10 binders on small-molecule microarrays, primary screen, biochemical, small-molecule microarray, 635 nm fluorescence (AID 1102); settings: FGF10 binding, fluorescence 635 nm, higher = more signal
# Sequence of Fibroblast growth factor 10 (Homo sapiens) (O15520 whole entry, looked up): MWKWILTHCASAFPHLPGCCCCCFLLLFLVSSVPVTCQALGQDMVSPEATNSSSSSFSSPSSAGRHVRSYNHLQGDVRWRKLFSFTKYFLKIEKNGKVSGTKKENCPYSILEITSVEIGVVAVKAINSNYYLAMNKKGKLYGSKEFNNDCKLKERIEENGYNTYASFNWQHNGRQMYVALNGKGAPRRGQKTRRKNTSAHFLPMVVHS
# [6] = tested on: glycogen synthase kinase-3 (GSK3A per assay name; protocol says GSK3B); assay: GSK3 binders on small-molecule microarrays, primary screen, biochemical, small-molecule microarray, 635 nm fluorescence, GSK3A (AID 1103); settings: small-molecule microarray binding, fluorescence 635 nm; higher = more signal; also: the record names both GSK3A and GSK3B
# [7] = biological target: Epidermal growth factor receptor (Homo sapiens) (UniProt P00533); assay: EGFR binders on small-molecule microarrays, primary screen, biochemical, small-molecule microarray, 635 nm fluorescence (AID 1104); settings: EGFR binding, higher = more signal;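 also: score merges 667 nm emission intensity with spot signal to noise over triplicate slides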
# Sequence of Epidermal growth factor receptor (Homo sapiens) (P00533 whole entry, looked up): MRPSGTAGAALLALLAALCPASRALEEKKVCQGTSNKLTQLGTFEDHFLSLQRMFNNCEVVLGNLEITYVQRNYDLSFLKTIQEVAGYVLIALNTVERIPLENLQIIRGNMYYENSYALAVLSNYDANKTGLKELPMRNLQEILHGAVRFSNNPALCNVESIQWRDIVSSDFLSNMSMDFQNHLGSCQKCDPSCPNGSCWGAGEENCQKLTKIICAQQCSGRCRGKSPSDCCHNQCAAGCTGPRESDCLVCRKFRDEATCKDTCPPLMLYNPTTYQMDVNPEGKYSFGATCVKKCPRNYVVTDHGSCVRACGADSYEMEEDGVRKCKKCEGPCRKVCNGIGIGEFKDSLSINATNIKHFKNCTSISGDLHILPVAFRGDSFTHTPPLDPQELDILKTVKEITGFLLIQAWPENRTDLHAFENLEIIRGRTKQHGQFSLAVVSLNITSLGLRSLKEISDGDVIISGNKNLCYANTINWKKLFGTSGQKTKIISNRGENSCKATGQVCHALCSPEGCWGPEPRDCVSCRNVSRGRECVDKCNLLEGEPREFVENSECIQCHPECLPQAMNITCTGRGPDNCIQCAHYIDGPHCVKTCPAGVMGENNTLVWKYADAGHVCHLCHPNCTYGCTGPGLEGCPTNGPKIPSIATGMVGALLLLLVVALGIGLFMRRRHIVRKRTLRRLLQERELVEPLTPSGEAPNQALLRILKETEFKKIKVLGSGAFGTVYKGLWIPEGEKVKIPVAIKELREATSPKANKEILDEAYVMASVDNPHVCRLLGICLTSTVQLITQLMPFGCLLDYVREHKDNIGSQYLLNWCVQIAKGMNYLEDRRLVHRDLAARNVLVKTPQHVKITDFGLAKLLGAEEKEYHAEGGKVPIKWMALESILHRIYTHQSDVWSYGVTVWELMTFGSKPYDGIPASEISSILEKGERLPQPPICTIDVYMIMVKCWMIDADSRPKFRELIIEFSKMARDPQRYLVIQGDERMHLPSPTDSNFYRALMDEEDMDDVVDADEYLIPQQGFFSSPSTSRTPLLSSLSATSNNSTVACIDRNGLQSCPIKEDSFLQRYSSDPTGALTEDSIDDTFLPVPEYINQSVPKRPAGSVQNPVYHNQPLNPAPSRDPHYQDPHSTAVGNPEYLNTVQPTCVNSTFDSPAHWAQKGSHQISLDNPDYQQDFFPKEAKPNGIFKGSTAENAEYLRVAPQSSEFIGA
# [8] = biological target: Follistatin-related protein 3 (Homo sapiens) (UniProt O95633); assay: FSTL3 binders on small-molecule microarrays, primary screen, biochemical, small-molecule microarray, 635 nm fluorescence (AID 1105); settings: FSTL3 binding, higher = more signal;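 also: score merges emission near 667 nm and signal to noise per printed spot across three slides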
# Sequence of Follistatin-related protein 3 (Homo sapiens) (O95633 whole entry, looked up): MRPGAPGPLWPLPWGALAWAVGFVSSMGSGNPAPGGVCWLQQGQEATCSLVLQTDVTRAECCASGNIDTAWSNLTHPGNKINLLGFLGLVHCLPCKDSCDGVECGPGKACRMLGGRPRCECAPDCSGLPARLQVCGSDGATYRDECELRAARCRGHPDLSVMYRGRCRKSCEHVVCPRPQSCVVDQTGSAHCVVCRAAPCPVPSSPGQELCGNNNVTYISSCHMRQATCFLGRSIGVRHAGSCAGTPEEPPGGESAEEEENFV
# [9] = biological target: Dickkopf-related protein 1 (Homo sapiens) (UniProt O94907); assay: DKK1 binders on small-molecule microarrays, primary screen, biochemical, small-molecule microarray, 635 nm fluorescence scan (AID 1106); settings: DKK1 binding, higher = more signal;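 also: score merges emission near 667 nm with signal to noise over three replicate slides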
# Sequence of Dickkopf-related protein 1 (Homo sapiens) (O94907 whole entry, looked up): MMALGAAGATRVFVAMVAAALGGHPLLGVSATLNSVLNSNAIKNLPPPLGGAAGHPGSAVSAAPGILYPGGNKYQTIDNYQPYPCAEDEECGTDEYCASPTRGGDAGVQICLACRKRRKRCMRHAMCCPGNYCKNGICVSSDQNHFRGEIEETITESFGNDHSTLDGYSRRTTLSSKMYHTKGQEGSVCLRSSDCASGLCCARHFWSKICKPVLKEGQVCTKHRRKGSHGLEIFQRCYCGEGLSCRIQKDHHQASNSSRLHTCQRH
# [10] = tested on: Inhibin beta A chain (activin A); assay: INHBA (activin A) binders on microarrays, primary screen, biochemical, small-molecule microarray, 635 nm fluorescence scan (AID 1107); settings: small-molecule microarray binding, higher = more signal;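 also: mouse activin A protein probed at 4.33 µg/mL on printed slides; score merges bound-protein fluorescence near 667 nm with spot signal-to-noise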
# [11] = tested on: Human papillomavirus type 1a protein E7 (residues 44-93); assay: HPV1a E7 fragment binders on microarrays, primary screen, biochemical, small-molecule microarray, residues 44-93, 635 nm fluorescence (AID 1108); settings: small-molecule microarray binding, fluorescence 635 nm; higher = more signal;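 also: E7 fragment applied at 1 µg/mL in TBST for 1 h at 4 C; score combines spot fluorescence with its signal to noise ratio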
# [12] = modulators of HCV replicon luciferase signal, primary screen, HCV replication inhibitor project, Huh7 cells, luciferase reporter (AID 1109); settings: 48 h, higher = more signal;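 also: huh7 hepatoma cells harbouring a luciferase neomycin HCV replicon reporter; luciferase luminescence as measure of HCV replicon replication; test concentration not given here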
# [13] = biological target: Left-right determination factor 2 (Homo sapiens) (UniProt O00292); assay: LEFTY2 binders on small-molecule microarrays, primary screen, biochemical, small-molecule microarray, 635 nm fluorescence scan (AID 1110); settings: LEFTY2 binding, higher = more signal
# Sequence of Left-right determination factor 2 (Homo sapiens) (O00292 whole entry, looked up): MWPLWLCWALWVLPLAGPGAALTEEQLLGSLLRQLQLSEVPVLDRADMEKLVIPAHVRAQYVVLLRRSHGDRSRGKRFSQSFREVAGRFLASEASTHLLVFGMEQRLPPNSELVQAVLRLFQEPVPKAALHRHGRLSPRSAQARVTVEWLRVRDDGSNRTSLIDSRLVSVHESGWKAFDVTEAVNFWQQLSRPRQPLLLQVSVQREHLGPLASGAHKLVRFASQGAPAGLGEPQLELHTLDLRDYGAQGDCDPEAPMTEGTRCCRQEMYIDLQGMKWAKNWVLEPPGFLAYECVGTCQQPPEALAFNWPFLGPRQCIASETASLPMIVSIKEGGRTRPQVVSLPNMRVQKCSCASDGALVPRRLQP
# [14] = biological target: Calmodulin-1 (Homo sapiens) (UniProt P0DP23); assay: CALM1 binders on microarrays, EGTA buffer, profiling panel, biochemical, small-molecule microarray, Cy5-labelled CALM1 (AID 1111); settings: Cy5-CALM1 binding fluorescence, higher = more signal;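 also: labelled calmodulin applied in Tris saline Tween buffer holding calcium plus EGTA and DTT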
# [15] = biological target: Calmodulin-1 (Homo sapiens) (UniProt P0DP23); assay: calcium-bound CALM1 binders on microarrays, profiling panel, artefact control for SMM control-protein annotation, biochemical, small-molecule microarray, Cy5-labelled CALM1, plus calcium (AID 1112); settings: Cy5-CALM1 binding fluorescence, higher = more signal;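 also: score merges spot fluorescence with signal to noise from triplicate slides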
# [16] = small-molecule microarray binders of probe aWnt5a, primary screen, biochemical, biotinylated probe, 635/667 nm fluorescence (AID 1113); settings: higher = more signal;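 also: score merges 667 nm fluorescence intensity with signal-to-noise per printed feature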
# [17] = small-molecule microarray binders of probe aShh, primary screen, biochemical, biotinylated probe, 635/667 nm fluorescence (AID 1114); settings: higher = more signal;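 also: probe is biotin-labelled aShh protein from a stem cell growth factor screen; measures binding of labelled protein to compounds printed on the slide; score merges feature fluorescence at 667 nm with signal-to-noise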
# [18] = small-molecule microarray binders of probe aNog, primary screen, biochemical, biotinylated probe, 635/667 nm fluorescence (AID 1115); settings: higher = more signal;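 also: probe is biotinylated aNog protein used at 0.15 µg/mL for 1 h at 4 C; z-score combines 667 nm fluorescence of each spot with its signal to noise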
# [19] = biological target: Torsin-1A-interacting protein 1 (Homo sapiens) (UniProt Q5JTV8); assay: LAP1 binders from COS7 cell lysate, primary screen, small-molecule microarray, 635/667 nm fluorescence (AID 1116); settings: COS7-hLAP1 lysate binding, 635 nm fluorescence, higher = more signal
# Sequence of Torsin-1A-interacting protein 1 (Homo sapiens) (Q5JTV8 whole entry, looked up): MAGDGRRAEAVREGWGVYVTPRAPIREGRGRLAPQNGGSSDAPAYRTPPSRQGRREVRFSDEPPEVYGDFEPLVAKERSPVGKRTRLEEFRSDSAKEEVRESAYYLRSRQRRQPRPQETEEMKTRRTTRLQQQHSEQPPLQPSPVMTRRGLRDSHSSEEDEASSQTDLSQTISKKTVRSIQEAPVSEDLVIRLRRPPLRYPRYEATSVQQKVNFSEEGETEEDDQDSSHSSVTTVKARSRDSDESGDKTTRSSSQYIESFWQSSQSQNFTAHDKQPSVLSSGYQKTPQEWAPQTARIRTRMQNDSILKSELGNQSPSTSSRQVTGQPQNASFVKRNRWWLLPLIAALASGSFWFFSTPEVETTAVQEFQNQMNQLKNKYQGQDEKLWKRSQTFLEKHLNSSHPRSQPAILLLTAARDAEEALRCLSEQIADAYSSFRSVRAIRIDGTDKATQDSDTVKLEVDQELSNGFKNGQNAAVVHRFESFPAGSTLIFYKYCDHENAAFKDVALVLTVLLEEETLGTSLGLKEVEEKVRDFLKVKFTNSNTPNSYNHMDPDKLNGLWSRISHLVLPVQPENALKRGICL
# [20] = biological target: Alpha-bungarotoxin (Bungarus multicinctus) (UniProt P60615); assay: alpha-bungarotoxin binders on microarray, profiling panel, artefact control for SMM control protein annotation, biochemical, small-molecule microarray, Alexa647 label, 635/667 nm fluorescence (AID 1117); settings: alpha-BTX-A647 binding fluorescence, higher = more signal
# Sequence of Alpha-bungarotoxin (Bungarus multicinctus) (P60615 whole entry, looked up): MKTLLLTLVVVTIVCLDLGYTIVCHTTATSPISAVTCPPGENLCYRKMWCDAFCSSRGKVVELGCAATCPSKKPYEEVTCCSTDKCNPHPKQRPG
Structure (SMILES),composite z-score [1],composite z-score [2],composite z-score [3],z-score [4],composite z-score [5],composite z-score [6],composite z-score [7],composite z-score [8],composite z-score [9],composite z-score [10],composite z-score [11],z-score [12],composite z-score [13],composite z-score [14],composite z-score [15],composite z-score [16],composite z-score [17],composite z-score [18],composite z-score [19],composite z-score [20]
C=CCN1C(=O)[C@]2(CCC(=O)OC(C)(C)C)N=C(c3ccc(OCCCO)cc3)O[C@@H]2c2ccccc21,0.765,0.177,0.947,-1.82 (inactive),-0.184,0.298,0.348,0.635,0.384,1.18,0.841,-2.91,0.272,1.23,-0.0414,-0.0441,0.131,-0.292,0.423,1.38
NC(=O)[C@@]1(Cc2ccccc2)COC(c2ccc(OCCCO)cc2)=N1,0.0491,0.618,0.836,0.444 (inactive),0.594,-0.923,-0.377,-0.807,-0.636,0.663,0.404,1.84,-0.263,0.435,1.2,-0.0179,0.46,0.959,0.381,-0.0002
CCCCC(O)C1C=CC2C(=O)N(C)C(=O)C2N1N(c1ccccc1)c1ccccc1 (stereo not given),1.5,0.866,1.31,1.44 (inactive),0.42,1.02,0.0978,0.424,-0.73,1.18,0.447,-0.991,0.186,2.06,0.766,-0.0161,0.393,1.53,1.41,1.8
CCCCCN1CC=CC23O[C@@H]4/C=C\CCC(C)OC(=O)C4[C@H]2C(=O)N(C(CO)C(C)C)[C@@H]3C1=O (stereo not given in full),1.63,-0.612,-0.288,0.139 (inactive),0.0694,-0.169,-0.538,0.0876,-0.543,1.18,-0.333,-1.64,-0.214,-0.983,-0.876,-0.172,-0.469,-0.463,0.163,0.0325
COc1ccc(C#Cc2ccc3c(c2)[C@]2(C(=O)N3)[C@H](C(=O)O)[C@H]3C(=O)O[C@H](c4ccccc4)[C@H](c4ccccc4)N3[C@@H]2c2ccc(O)cc2)cc1,1.52,0.734,0.681,-0.264 (inactive),-0.054,-0.352,-0.165,-0.382,-0.603,0.0045,0.78,-1.43,-0.67,0.695,1.2,-0.124,0.214,-0.0446,0.286,-0.204
Cc1cc(C)c(C(O)C2C=CC3C(=O)N(c4ccccc4)C(=O)C3N2Nc2ccccc2F)c(C)c1 (stereo not given),0.622,-0.134,0.706,1.75 (inactive),0.119,-0.574,-0.396,-0.191,-0.26,0.72,0.0453,0.937,-0.636,0.139,-0.0086,0.184,0.282,1.32,0.563,0.505
C=CC[C@@H](OC(=O)Nc1ccc(OC)cc1)c1ccc(O)c(F)c1,1.69,-0.0015,0.74,-1.95 (inactive),-0.549,-0.363,-1.2,-0.741,-0.658,0.19,0.954,-1.73,-0.784,-0.976,-0.427,-0.184,0.0141,-0.0602,1.55,-0.418
COC(=O)C/C=C/C[C@]1(O)C(=O)N(C)c2ccccc21,-0.262,-0.299,-0.802,-1.38 (inactive),0.791,0.605,0.784,0.616,0.949,0.587,0.0938,0.027,0.704,-1.34,-0.895,-0.122,-0.243,-0.252,0.194,0.766
CC(C)[Si]1(C(C)C)OCc2cc(-c3ccc(-c4ccc(Cl)c(Cl)c4)o3)nc(-c3ccccc3)c21,1.33,-0.0755,0.724,0.14 (inactive),-1.08,-1.22,-1.84,-1.04,-1.32,1.05,-0.922,-1.16,-1.59,-0.856,-0.341,-0.16,0.0121,-0.418,-1.16,-0.597
CCCC=C(CCC)[C@@H](NS(=O)(=O)c1ccc(C(F)(F)F)cc1)c1ccccc1,0.156,-0.001,0.614,-0.172 (inactive),0.0772,0.571,-0.585,-0.143,-0.61,0.388,0.608,-0.0015,-0.318,0.641,0.951,0.0853,-0.106,0.711,-0.127,0.261
C=C(/C(=C/C[C@H](OC(=O)c1ccncc1)c1ccc(CO)o1)c1cnc2ccccc2c1)C(C)C,0.614,-0.173,-0.304,0.984 (inactive),1.41,1.16,0.932,1.46,0.791,1.81,1.38,-2.1,0.957,0.544,-0.0351,0.0474,-0.15,0.181,0.854,0.999
C=CCNC(=O)[C@@H]1[C@H]2C(=O)O[C@H](c3ccccc3)[C@H](c3ccccc3)N2[C@H](c2ccccc2OCCO)[C@@]12C(=O)Nc1ccc(C#CCCO)cc12,0.124,-0.332,0.178,-1.06 (inactive),0.95,0.773,0.954,1.04,1.49,0.65,-0.489,-0.364,1.2,0.142,-0.0836,-0.147,-0.273,-0.0965,0.544,0.0913
CCCCC(=C=CC[C@H](O)c1ccc(OCCO)cc1)CCO,0.69,-0.194,0.208,-0.0149 (inactive),0.0655,-0.686,-0.709,-0.24,-0.704,0.817,0.656,-1.1,-0.917,-0.333,-0.404,-0.124,-0.154,-0.0007,0.92,-0.322
N#Cc1ccc(NN2C(C(O)c3ccc(Br)cc3)C=CC3C(=O)N(c4ccccc4)C(=O)C32)cc1 (stereo not given),1.17,0.96,0.905,-0.699 (inactive),0.65,0.648,0.297,0.743,0.316,-0.374,-1.46,-0.431,0.503,1.53,0.141,0.234,0.162,2.03,1.14,2.36
CN(C)C(=O)[C@@]1(Cc2ccccc2CN=[N+]=[N-])N=C(c2ccc(OCCCO)cc2)O[C@H]1c1ccccc1N=[N+]=[N-],1.63,0.842,1,-0.731 (inactive),0.884,0.588,-0.239,0.724,-0.451,0.987,1.45,-2.99,-0.553,1.73,1.11,-0.191,-0.138,1.84,2.26,1.93
O=C1O[C@@H](c2ccccc2)[C@@H](c2ccccc2)N2[C@@H](c3ccc(O)cc3)[C@]3(C(=O)Nc4ccc(C#CCCO)cc43)[C@@H](C(=O)N3CCN(c4ncccn4)CC3)[C@H]12,1.64,-1.25,-1.14,-0.116 (inactive),1.4,1.29,0.103,0.89,-0.0103,-0.0153,0.99,-0.671,0.787,-0.587,-0.948,-0.512,-0.232,0.498,0.255,0.101
